# G9a block: inhibitors of human histone lysine methyltransferase G9a | Potency, µM (series often up to 102 µM), without a hit: top-dose activity, negative = inhibition, hits mostly inhibitors | G9a H3K9 monomethylation, AlphaScreen, 2 h | AID 504332 | hit rate 8.8% among 350,000; further: on the % scale 0 is the no-effect control and ±100 the full control effect; nearly all actives have a fitted effect of over 75% in size
# Target sequence (Q96KQ7 913-1193 limits assumed): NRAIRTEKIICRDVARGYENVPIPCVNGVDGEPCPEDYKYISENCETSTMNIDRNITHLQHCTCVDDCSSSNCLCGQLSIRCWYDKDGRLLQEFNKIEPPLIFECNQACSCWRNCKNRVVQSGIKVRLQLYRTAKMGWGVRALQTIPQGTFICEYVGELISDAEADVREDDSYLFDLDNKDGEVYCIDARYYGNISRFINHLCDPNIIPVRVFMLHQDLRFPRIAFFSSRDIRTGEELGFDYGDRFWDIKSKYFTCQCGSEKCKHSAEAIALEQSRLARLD
#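 Enzyme 20 nM + cpd, 15 min RT; add b-H3K9 pep 500 nM / SAM 20 uM; 2 h RT; anti-H3K9me1 Ab 0.5 ug/mL + SA donor / anti-rabbit acceptor beads 20 ug/mL each, 10 min; AlphaScreen read.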
# Sfp inh: blocks B. subtilis Sfp PPTase activity | Q9F4F7 | Biochemical Sfp PPTase activity, qHTS | Potency, µM, for the others: largest response in the series, negative = inhibition, actives largely listed as inhibitors | hit rate 3.5% among 310,000 | AID 1490;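 further: the enzyme is Sfp with the accession as filed and its product quenches rhodamine fluorescence; 0% = enzyme reaction without inhibitor and -100% = no enzyme wells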
#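 Sfp 15 nM + cpd, 15 min RT; start w/ rhodamine-CoA 5 uM, BHQ-2-YbbR 12.5 uM (final); 50 mM Hepes pH 7.6, 10 mM MgCl2, 0.01% NP-40, 0.01% BSA; read 525/598 nm at 0 and 30 min.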
# BAZ2B block: inhibitors of human BAZ2B bromodomain; Q9UIF8; AlphaScreen BAZ2B-H3K14Ac peptide displacement; Potency, µM (titrated, usually from 114 µM), without a hit: at the top dose activity change, negative = inhibition, usual class: inhibitors; hit rate 4.4% among 360,000; AID 504333; further: on the % scale 0 is the no-effect control and ±100 the full control effect; nearly all actives have a fitted effect of over 60% in size
#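 Compounds, titrated to a top concentration of 110 uM, were incubated 30 min at room temperature with preformed BAZ2B/acetyl-K14 H3 peptide complex (50 nM each). Proximity signal was measured by AlphaScreen after 20 min with beads.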
# L3MBTL1 inh: L3MBTL1 (human) inhibition. AID 485360. hit rate 0.66% among 230,000. AlphaScreen L3MBTL1–H3K9me1 peptide binding. Q9Y468. Potency, µM (doses to about 57.1 µM), inactives show top-dose activity, negative = inhibition, hits mostly inhibitors; further: on the % scale 0 is the no-effect control and ±100 the full control effect; nearly all actives have a fitted effect of over 60% in size
#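 L3MBTL1 (50 nM) pre-complexed 30 min with biotinylated H3(1-15)K9me1 peptide (75 nM), then compounds added for 30 min at room temperature; AlphaScreen streptavidin donor/nickel chelate acceptor beads (10 ug/mL final) read after 30 min dark incubation.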
# HP1b binding inh: blocks HP1-beta chromodomain binding to methylated histone tails | P83916 | AlphaScreen HP1-beta / biotin-H3K9me3 peptide binding | Potency, µM (titrated, usually from 114 µM), without a hit: top-dose activity change, negative = inhibition, actives largely listed as inhibitors | hit rate 0.56% among 390,000 | AID 540317; further: nearly all actives have a fitted effect of over 70% in size
# Target sequence (P83916 whole entry, looked up): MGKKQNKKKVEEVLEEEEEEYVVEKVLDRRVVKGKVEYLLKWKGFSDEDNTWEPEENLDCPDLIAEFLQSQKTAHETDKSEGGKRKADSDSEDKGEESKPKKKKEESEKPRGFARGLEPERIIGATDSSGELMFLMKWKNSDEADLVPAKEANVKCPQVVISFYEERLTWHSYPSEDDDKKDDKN
#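 Compound inhibition of the preformed complex between 50 nM HP1-beta and 50 nM biotinylated H3K9me3 peptide was read by AlphaScreen. Buffer was PBS pH 7.4 with 0.01% Tween-20. Incubations ran 30 min at room temperature, with 10 ug/mL donor/acceptor beads.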
# JMJD2A Tudor inh: JMJD2A Tudor domain (human) inhibition; Potency, µM (highest dose often 114 µM), for the others: at the top dose activity change, negative = inhibition, actives largely listed as inhibitors; AlphaScreen JMJD2A-Tudor / H3K4me3 peptide binding; O75164; AID 504339; hit rate 4.4% among 390,000; further: on the % scale 0 is the no-effect control and ±100 the full control effect; nearly all actives have a fitted effect of over 50% in size
# Starred values were filed as active, the others as inactive; ? = inconclusive; / = no result shown; ! = repeats disagree; [ ] = dose if it differs, or a comment. Hits are enriched below; roughly 12% of the tested compounds scored in any of these assays. The call rests on the fitted dose curve; in most records, active means well fitted curve in the direction sought with a large enough effect; inconclusive means small, poorly fitted or top-dose-only effect, or another doubt; inactive means no such curve, though single readings can be large; an effect the other way counts as inactive or inconclusive. Potency means the concentration at half of the fitted maximal effect.
SMILES,G9a block,Sfp inh,BAZ2B block,L3MBTL1 inh,HP1b binding inh,JMJD2A Tudor inh
Cn1ccnc1P(=S)(c1nccn1C)c1nccn1C,3.55µM*,50.1µM*,?,7.5%,3.8%,31.6µM*
CC1CCN(CC(=O)c2ccc3c(c2)OCCO3)CC1,4.47µM*,?,/,10.1%,?,5.01µM*
C1=C(c2ccccc2)CCNC1,/,5.4%,2.6%,11.7%,8.7%,-12.3%
CCC(COC(=O)c1cc(OC)c(OC)c(OC)c1)(c1ccccc1)N(C)C (configuration not stated),-44.7%[2.33 µM],-3.0%,-38.0%,-16.5%,-7.0%,50.1µM*!
c1cc[n+]2c(c1)-c1cccc[n+]1CC2,/,20.6%,/,/,/,/
c1ccc2c(CN3CCN(C4CCCCC4)CC3)c[nH]c2c1,50.1µM*,-25.8%,50.1µM*,-3.6%,?,?
CCn1cc(C=C2C(=O)N(C)C(=O)N(C)C2=O)c2ccccc21,2.5%[0.501 µM],7.3%,5.6%,-3.8%[2.29 µM],36.3%,-15.3%
Cc1cc([C@@H]2CCCN2C)on1,?,0.1%,/,/,/,/
CC1(C)C(O)CC(=O)[C@]2(C)C1CC(=O)[C@]1(C)C2CC[C@@]2(C)C(c3ccoc3)OC(=O)C3O[C@@]321 (some centres not stated),-6.1%[2.33 µM],1.8%,/,/,/,/
C=CCOC(Cn1ccnc1)c1ccc(Cl)cc1Cl (configuration not stated),-6.4%[12.7 µM],7.8%,-36.7%,-5.9%,5.1%,-27.0%
CCC(=O)CCCCC[C@@H]1NC(=O)[C@H]2CCCCN2C(=O)[C@H]([C@@H](C)CC)NC(=O)[C@H](Cc2cn(OC)c3ccccc23)NC1=O,/,-17.2%,/,/,/,/
C[C@H]1CO1,/,4.2%,/,/,/,/
N#C/C(=C\c1ccc(O)c(O)c1)C(N)=S,/,0.178µM*,/,/,/,/
CC1=NN(c2ccccc2)C(=O)C1=C(C)C,?,6.9%,?,/,50.1%,-19.0%
Cc1cc2ccccc2n1CCNC(=O)COc1ccccc1,50.1µM*,6.9%,?,-5.4%,?,20µM*
CN(C)c1ccc(CN2CC=C(c3ccc(F)cc3)CC2)cc1,?,-12.8%,50.1µM*,-16.1%,-37.7%,50.1µM*
CC(C)c1ccc(NC(=O)CN2C(=O)CN=C(c3ccccc3)c3ccccc32)cc1,5.5%[59 µM],/,/,/,10.3%,-18.3%
C[C@@H]1O[C@@H](OC2CC(O)C3(CO)C4C(CCC3(O)C2)C2(O)CCC(C3=CC(=O)OC3)C2(C)C[C@H]4O)[C@H](O)[C@H](O)[C@H]1O (some centres not stated),29.1%[59 µM],6.3%,/,/,/,/
O=C(Nc1nn[nH]n1)c1cccc([N+](=O)[O-])c1,25.1µM*,-26.8%,79.4µM*,4.9%,19.6%,22.4µM*
COc1cc2c(c(OC)c1OC)-c1ccc(O)c(=O)cc1[C@@H](N)CC2,-2.3%[12.7 µM],/,5.5%,-4.9%,51.6%,79.4µM*
Cc1cccc(OCCn2c(=O)oc3ccc(C)cc32)c1,194.9%,-17.9%,14.5%,20.5%,171.6%,130.3%
CN1CCC2(CC1)NC(=O)c1ccccc1N2,9.3%[59 µM],-6.3%,-1.7%,/,55.3%,-7.5%
OC(COCc1ccc(Cl)cc1)CN1CC=C(c2ccccc2)CC1 (configuration not stated),?,?,50.1µM*,4.6%,?,1.12µM*!
COc1cc(CN2CCN(C(=O)Cc3ccccc3)CC2)cc(OC)c1OC,25.1µM*,-11.0%,?,2.2%,?,7.08µM*
COc1ccc(C(=O)NC(=S)NNC(=O)c2cccnc2)cc1,?,6.1%,13.3%,/,18.1%,-9.2%
SMILES,G9a block,Sfp inh,BAZ2B block,L3MBTL1 inh,HP1b binding inh,JMJD2A Tudor inh
CCN(CC)c1ccc(C=C2C(=O)N(C)C(=S)N(C)C2=O)o1,20µM*,-17.1%,?,-17.2%,-25.3%,-30.1%
COc1ccc(N2C(=O)/C(=C/C=C/c3ccccc3[N+](=O)[O-])C(=O)NC2=S)cc1,6.31µM*,35.5µM*,50.1µM*,/,25.1µM*,12.6µM*
CC(C)(N)Cc1ccc(Cl)cc1,11.7%[59 µM],10.9%,/,/,/,/
COc1ccc(NC(=O)Cn2c(=O)c3cccn3c3ccccc32)cc1Cl,1.7%[59 µM],/,0.6%,/,41.7%,6.2%
O=[N+]([O-])c1ccc(F)c([N+](=O)[O-])c1,?,14.9%,/,/,/,/
CC(=O)[O][Hg][c]1ccccc1,?,0.178µM*,/,/,/,/
Cc1ccc(N)c(C(=O)c2ccccc2)c1,?,4.7%,?,-17.2%,-12.7%,?
O=C(O)Cc1cccnc1C(=O)O,?,15.8µM*,/,/,/,/
C[N+](C)(C)CCCCCCCCCC[N+](C)(C)C,19.8%[59 µM],-3.5%,-0.5%,-10.0%,51.2%,-2.2%
CCOc1ccc(-n2c(O)c(N=Nc3c(C)n(C)n(-c4ccccc4)c3=O)c(=O)[nH]c2=O)cc1,-42.2%,44.7µM*,14.1µM*,25.1µM*,30.5%,25.1µM*
CCCCOP(=O)(c1ccc(N(C)C)cc1)C(Nc1ccccc1)c1ccccc1 (configuration not stated),44.7µM*,-22.8%,?,-24.2%,-31.8%,?
CN(C)C1CSSSC1,/,26.8%,/,/,/,/
CCC(=O)Nc1ccc(C(=O)OCc2ccccc2Cl)cc1,23.8%[59 µM],0.4%,3.5%,/,61.5%,6.9%
CC[C@]1(C2=NCCN2)Cc2ccccc2O1,/,3.6%,/,/,/,/
COc1ccc(CCN)cc1O,?,29.3%,/,/,47.2%,-3.4%
CN1CCCC2(CCN(C(=O)c3csnn3)CC2)C1,-3.3%[12.7 µM],-10.5%,/,/,/,/
COc1ccccc1CNCc1cc(OC)c(OC)cc1OC,3.16µM*,13.1%,50.1µM*,/,?,2.51µM*
CN1CCCCC1Cn1cc(C(=O)c2cc([N+](=O)[O-])ccc2I)c2ccccc21 (configuration not stated),/,-21.2%,/,/,/,/
CCN1C(=O)/C(=C/c2ccc(N(CC)CC)cc2OC)C(=O)NC1=S,35.5µM*,?,?,-1.0%,6.9%,-23.7%
COc1ccc(C(=O)N2CCC3(CC2)OCCO3)cc1,/,5.4%,11.9%,-3.9%,25.6%,-1.4%
COc1cccc(CNCCc2ccccc2)c1OC,4.9%,17.3%,-11.1%,11.6%,8.2%,-12.1%
CC(C)(C)c1ccc(-c2n[nH]c(=S)n2CCCN2CCOCC2)cc1,6.31µM*,2.5%,-32.7%,4.9%[11.4 µM],4.0%,10µM*
CCOc1ccccc1N1C(=O)CC(=O)NC1=O,79.4µM*,-14.8%,?,/,5.5%[57 µM],-4.6%
Cc1ccc(-n2c(O)c(/C=N/N3CCOCC3)c(=O)[nH]c2=S)cc1,?,?,?,-18.7%,20.6%,?
